# Bioassay records deposited in PubChem by National Center for Advancing Translational Sciences (NCATS).
# The full list was thinned out, with hits kept by preference.
# AmpC no deterg = AmpC beta-lactamase inhibition without detergent | AID 485341 | P00811 | Potency, µM (highest dose often 57.1 µM), without a hit: top-dose activity change, negative = inhibition, usual class: inhibitors | hit rate 0.52% among 330,000 | AmpC nitrocefin hydrolysis, absorbance 480 nm, 0.0001% Triton;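 also: potency is read from the fitted curve at half-maximal effect; plate controls were no compound for no effect and no enzyme for full effect; nearly all actives have a fitted effect of over 20% in size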
# Target sequence (P00811 whole entry, looked up): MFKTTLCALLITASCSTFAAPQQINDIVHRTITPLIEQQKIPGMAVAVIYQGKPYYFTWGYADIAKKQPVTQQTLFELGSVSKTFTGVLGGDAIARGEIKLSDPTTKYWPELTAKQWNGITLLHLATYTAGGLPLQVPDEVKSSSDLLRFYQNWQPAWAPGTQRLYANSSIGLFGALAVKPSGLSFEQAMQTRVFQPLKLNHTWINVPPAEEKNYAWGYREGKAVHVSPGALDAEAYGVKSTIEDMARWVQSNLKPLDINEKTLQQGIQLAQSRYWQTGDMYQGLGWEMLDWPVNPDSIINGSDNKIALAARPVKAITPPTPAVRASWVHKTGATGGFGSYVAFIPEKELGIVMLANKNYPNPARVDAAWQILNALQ
#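 AmpC (5.3 nM in the dispensed reagent) in 20 mM phosphate pH 7.0 with 0.01% (detergent screen) or 0.0001% Triton X-100 was preincubated with compounds for 15 min at room temperature. Nitrocefin was then added from an 800 uM solution, and hydrolysis was followed at 480 nm.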
# AmpC inh detg = AmpC beta-lactamase inhibition with detergent present | P00811 | AmpC hydrolysis of nitrocefin, absorbance 480 nm, 0.01% Triton | Potency, µM (titrated, usually from 114 µM), without a hit: at the highest dose activity change, negative = inhibition, actives largely listed as inhibitors | hit rate 0.041% among 370,000 | AID 485294;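 also: potency is read from the fitted curve at half-maximal effect; 0% = no-compound wells and -100% = no-enzyme wells; nearly all actives have a fitted effect of over 25% in size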
#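 20 mM phosphate pH 7.0 + 0.01% (detergent screen) or 0.0001% Triton X-100; 5.3 nM AmpC reagent; cpd preinc 15 min RT; nitrocefin (800 uM stock) to start; A480 q20 s × 4 min; Activity was normalised to no-enzyme and no-compound control wells.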
# Cycloheximide cs = counter-screen for Shiga toxin inhibitors: cycloheximide protein synthesis inhibition; cell reporter, cycloheximide protein synthesis inhibition counterscreen; max response, %; hit rate 12% among 300,000; AID 2314; in the data active = max response mostly above about 13%, no sharp cut-off; inactive = mostly below about 14%; also: read at 38.3 µM for the half of the compounds with a filed dose; 0% is about no effect
# NS1 inh = influenza NS1 inhibition; Potency, µM (titrated, usually from 46.1 µM), inactives show at the highest dose activity, positive = more growth; hit rate 0.4% among 270,000; calls by dose curve; also: potency is read from the fitted curve at half-maximal effect; actives are rising curves; nearly all actives have a fitted effect of over 50% in size
#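 Compounds were scored for reversing the slow growth caused by influenza A NS1 in S. cerevisiae, measured by optical density at 600 nm. Assay medium contained 2% galactose at pH 6.0; NS1-free yeast of the same strain were the positive control.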
# Shiga inhibitor = blocks Shiga toxin action in Vero cells | AID 2315 | hit rate 9.2% among 290,000 | Vero cells, Shiga toxin protein synthesis inhibition reporter | inhibition, % at 38.7 µM; in the data active = inhibition mostly above about 28%, no sharp cut-off; inactive = mostly below about 43%; also: 0% is about no effect
# * hit, by the source's call; i = inactive; ? = inconclusive; · = not tested or not shown; [ ] = another dose, or the depositor's remark. Unless noted, calls follow the shape of the dose curve; as a rule, active = well fitted curve in the direction sought with a large enough effect; inconclusive = small, poorly fitted or top-dose-only effect, or another doubt; inactive = no such curve, though single readings can be large; an effect the other way counts as inactive or inconclusive.
SMILES,AmpC no deterg,AmpC inh detg,Cycloheximide cs,NS1 inh,Shiga inhibitor
C/C(CC(=O)Nc1cc(C)cc(C)c1)=N\NC(=O)c1ccccn1,-4%,?,37*,5%,43*
O=C(Nc1ccccc1)Nc1nnc(-c2cccs2)s1,-21%,-11%,29*,5%,25
Clc1ccc(Br)cc1-c1nc(-c2cccnc2)no1,·,·,·,1%,·
O=C(CSc1nc2ccccc2[nH]1)N/N=C/c1ccncc1,-35%,7%,6,1%,16
COc1ccc(CCNC(=O)c2cccc(-n3cnc4cccnc43)c2C)cc1OC,·,-7%,·,·,·
O=C(O)c1cc(=O)c2cc(Cl)ccc2o1,·,5%,-2,22%,-9
CCOc1ccc(C2C(C(=O)c3cccs3)=C(O)C(=O)N2Cc2cccnc2)cc1OC (configuration not stated),-19%,6%,34*,10%,60*
CCn1c(SCC(=O)c2cc(C)n(CC3CCCO3)c2C)nc2ccccc21 (configuration not stated),68%,?,37*,-7%,35
O=C(NCCSc1ccccc1)c1ccccc1Cl,-8%,?,64*,-10%,97*
COC(=O)Cc1c(C)c2ccc(OCC(=O)N(C)C3CCS(=O)(=O)C3)cc2oc1=O (configuration not stated),11%,-7%,-5,3%,-19
N=C(N)SCCSC(=N)N,·,·,·,1%,·
c1cc2c(cc1C1=NNC(=NC3CC3)SC1)OCCO2,-33%,2%,-8,·,-20
COc1ccc(-c2cc(C(F)(F)F)nc(S(=O)(=O)CCCC(=O)Nc3cc(C)on3)n2)cc1OC,11%,0%,25*,·,-1
CC[C@@H]1C(c2cccc(C)c2)=NN(c2ccc(Br)cc2)[C@H]1C(=O)N1CCOC1=O,·,·,2,·,13
ONC(=Nc1ccc(Cl)cc1)c1ccccc1,-10%,-9%,18*,0%,7
O=C(O)c1cccc(N/N=C/c2cn(-c3ccccc3)nc2-c2cccs2)c1,-34%,0%,52*,·,150*
Cc1ccc(NC(=O)C2COc3ccccc3O2)cc1 (configuration not stated),-15%,-6%,35*,-24%,105*
CCCCN(C)CCNC(=O)C1CCCN(S(=O)(=O)c2ccc3c(c2)oc(=O)n3C)C1 (configuration not stated),·,5%,·,·,·
CN(Cc1cccnc1)C(=O)Cc1ccc(NS(=O)(=O)c2cccc(C(F)(F)F)c2)cc1,28%,-11%,-3,8%,-5
O=C(N/N=C\c1ccc(F)cc1)c1csnn1,-18%,2%,44*,-9%,106*
Cc1ccc(-n2[nH]c(C)c(C=NCc3ccncc3)c2=O)cc1,-6%,3%,39*,1%,53*
CC(O)CN1CC(O)=C(c2nc3ccccc3s2)C1=N (configuration not stated),-9%,2%,17*,·,21
Cn1c(SCC(=O)OC2CCCCC2)nnc1-c1ccco1,-3%,-3%,16*,2%,16
COc1ccc(N=C2SC(CC(=O)Nc3ccccc3)C(=O)N2Cc2ccco2)cc1 (configuration not stated),-9%,-3%,9,-1%,39*
CCOC(=O)CNC(=O)CSc1nnc(NC(=O)c2ccc(S(=O)(=O)N3CCOCC3)cc2)s1,-11%,3%,-5,-7%,-3
SMILES,AmpC no deterg,AmpC inh detg,Cycloheximide cs,NS1 inh,Shiga inhibitor
O=[N+]([O-])c1cccc2ccc(/C=C/c3cccc(Br)c3)nc12,-12%,0%,42*,3%,70*
C/C(NC(=O)c1ccccc1)=C1/C(=O)CC2C1C2(C)C (configuration not stated),-5%,-15%,43*,-26%,119*
NS(=O)(=O)c1ccc(NC(=S)NC(=O)c2ccc3c(c2)OCO3)cc1,-1%,1%,-3,10%,-7
Cc1ccccc1/C(N)=N/OC(=O)c1cccs1,-33%,-5%,27*,-48%,61*
CCOc1ccc(NC(=S)Nc2ccc(Br)cc2Cl)cc1,-15%[2.29 µM],?,-1,-2%,16
Cc1cccc(NC(=O)c2c(C)cc(C)nc2SCC(=O)Nc2c(C)cc(C)cc2C)c1,·,2%,·,·,·
O=C(c1cc2ccccc2o1)N1CCN(S(=O)(=O)c2ccccc2)CC1,-5%,-3%,·,·,·
O=[N+]([O-])c1ccc2nc(-c3ccccc3)n(OCc3ccc(Cl)cc3)c2c1,-28%,-1%,18*,-81%,18
Cc1[nH]n(-c2ccccc2)c(=O)c1C=NCCc1ccccc1,-2%,-2%,21*,-8%,66*
Clc1ccc(-c2noc(CN3CCOCC3)n2)cc1,50%,-1%,57*,4%,68*
COc1cccc2cc(-c3nc(-c4cccs4)cs3)c(=O)oc12,-17%,-12%,37*,-5%,127*
O=S(=O)(c1ccc(-c2csc(=Nc3ccccc3)n2CCCN2CCOCC2)cc1)N1CCOCC1,214%,1%,-3,-57%,-16
CCN(CC)c1ccc(/C=N/N2C(=O)c3ccccc3C2=O)cc1,-18%,1%,7,-15%,24
Cc1onc(-c2ccccc2Cl)c1-c1nc(-c2ccncc2)no1,10%,0%,-3,-1%,6
CCOc1ccc(CCNC(=O)CCCc2nnc3n(C)c(=O)c4sccc4n23)cc1OCC,·,0%,·,·,·
O=C(Nc1ccc2c(c1)CCC2)C1CCCN(c2ncccn2)C1 (configuration not stated),-1%,-12%,38*,-2%,43*
COC(=O)C(CCSC)NC(=O)c1cc2c(n(-c3ccc(C)cc3)c1=O)CCCC2=O (configuration not stated),-13%,-7%,19*,5%,25
CCOc1ccc(NC(=O)C2CCCN(S(=O)(=O)c3c(C)noc3C)C2)cc1 (configuration not stated),-15%,-2%,-5,7%,-14
CCOc1ccc(C(=O)NCCc2sc3nc(-c4ccc(Cl)cc4)nn3c2C)cc1OCC,·,-2%,·,·,·
CCOC(=O)C1(Cc2cccc(OC)c2)CCCN(S(=O)(=O)CC)C1 (configuration not stated),31%,?,1,-1%,6
Cc1ccnc(NC(=O)c2cccs2)c1,-10%,4%,38*,-24%,57
CCc1nn(CC(=O)Nc2ccc(N(CC)CC)cc2C)c(=O)c2cc3sccc3n12,·,19%,·,·,·
Cc1ccc(S(=O)(=O)N/N=C\c2ccc3c(c2)OCO3)cc1,-30%,-3%,16*,-25%,41
C/C(=N\NC(=O)c1nn(C)c(C)c1Br)c1ccc(NC(=O)c2ccc(C)s2)cc1,-27%,2%,45*,0%,64*
COc1ccc(NC(=O)c2ccc3[nH]c(C)cc(=O)c3c2)cc1,·,18%,·,·,·
CCn1c(C(=O)N2CCC(C(=O)N3CCN(c4cc(C)ccc4C)CC3)CC2)cc2sccc21,·,-3%,·,·,·
O=c1c(O)c(-c2cccs2)oc2ccccc12,-17%,4%,18*,-27%,15
O=C(/C=C/c1ccccc1[N+](=O)[O-])NCCc1ccc(F)cc1,-28%,-9%,24*,·,69
CC(C)c1ccc(CNCc2ccccc2)cc1,-3%,0%,32*,-29%,60*
